Source: PubChem BioAssay (NCATS)
Inconclusive results are not listed. Entries that show only a call come without a potency. The source made the active and inactive calls. The call rests on the fitted dose curve; in most records, active means well fitted inhibition curve with a large enough effect; inconclusive means small, poorly fitted or top-dose-only effect; inactive means flat fitted curve, though single readings scatter.

The compounds below were run on Zika virus NS2B-NS3 protease (assay: Primary screen GU AMC qHTS for Zika virus inhibitors (AID 1347154; further: nearly all actives have a fitted effect of over 70% in size)). Conditions: Zika NS2B-NS3 unlinked protease, AMC fluorogenic substrate; series mostly up to 54.1 µM.
Outline: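 Unlinked Zika NS2B hydrophilic domain/NS3 protease domain noncovalent complex (25 nM final) in 10 mM Tris-HCl pH 8.0, 0.01% Tween 20, with AMC peptide substrate. Fluorescence (ex 340, em 450 nm) change over 15 min, room temperature; percent inhibition fitted to 4-parameter Hill equation.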
In the case of `CNc1c2c(nn1C)CCCC2`, the Potency was “inactive”.
For `Cn1cc(C(=O)[C@@H]2CCc3nc[nH]c3C2)c2ccccc21`, the Potency was “inactive”.
For `Cc1c(NC(C)C)c(=O)n(-c2ccccc2)n1C`, the Potency was “inactive”.
For `CCN(CC)CC1CCCCN1CC(=O)N1c2ccccc2C(=O)Nc2cccnc21` (centres undefined), the Potency was “inactive”.
With `CN[C@@H]1[C@H](O)[C@H](NC)[C@H]2O[C@@]3(O)C(=O)C[C@@H](C)O[C@H]3O[C@@H]2[C@H]1O` the Potency was “inactive”.
In the case of `CC1CCc2cc(F)cc3c(=O)c(C(=O)O)cn1c23` (centres undefined), the Potency was “inactive”.
With `CC(=O)N1C[C@H](O)C[C@H]1C(=O)O` the Potency was “inactive”.
For `Cc1cc(-n2nc3ccc(Cl)cc3n2)c(O)c(C(C)(C)C)c1`, the Potency was “inactive”.
`O=C(O)CNC(=O)c1ccccc1I` was tested, and the Potency was “inactive”.
In the case of `CC(=O)OC[C@H]1O[C@@](COC(C)=O)(O[C@H]2O[C@H](COC(C)=O)[C@@H](OC(C)=O)[C@H](OC(C)=O)[C@H]2OC(C)=O)[C@@H](OC(C)=O)[C@@H]1OC(C)=O`, the Potency was “inactive”.
For `CN(C/C=C/C#CC(C)(C)C)Cc1cccc2ccccc12`, the Potency was “inactive”.
With `CN[C@@H]1[C@@H](O)[C@@H](O[C@@H]2[C@H](O)[C@H](O[C@H]3OC(CN)=CC[C@H]3N)[C@@H](N)C[C@H]2N)OCC1(C)O` (some centres undefined) the Potency was “inactive”.
For `C[C@]1(Cn2ccnn2)[C@H](C(=O)O)N2C(=O)C[C@H]2S1(=O)=O`, the Potency was “inactive”.
For `C=CCNC(N)=S`, the Potency was “inactive”.
